# Measured values published in PubChem BioAssay (NCATS).
# Results filed as inconclusive are left out. Active and inactive are the calls of the source. Unless noted, calls follow the shape of the full dose curve.
# What was measured:
# [1] = qHTS drug screen for cell cycle checkpoint inhibitors in PARPi-resistant BRCA-mutant ovarian cancer cell lines. (AID 1963452); conditions: PEO1/OlaR viability, CellTiter-Glo luminescence, 96 h; for Z-AUC: stronger effect = lower value; also: potency is read from the fitted curve at half-maximal effect
# How it was run: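 PEO1, PEO4 and PEO1/OlaR ovarian cancer cells, 600 per well, exposed 96 h at 37C to a dilution series. Viability read by CellTiter-Glo luminescence, normalized to DMSO and empty wells; activity summarized as Z-AUC.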
# [2] = qHTS Counterscreen for compound interference against the NCATS DSHEA and TCM libraries (AID 1919978; active = well fitted curve in the direction sought with a large enough effect; an effect the other way counts as inactive or inconclusive;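 also: compounds preincubated with 1 µM D-luciferin or buffer before detection reagent; % of control where 0% means no effect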); conditions: firefly luciferase detection reagent interference, luminescence
# How it was run: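 Firefly luciferase detection reagent was added after compounds (19.5 nM–39.8 uM final) had been incubated 15 min at room temperature with 1 uM D-luciferin or with 100 mM phosphate buffer alone. Luminescence was read after 30 min at room temperature.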
# [3] = Dual reporter qHTS for agonist of Pregnane X Receptor (hPXR) against the NCATS DSHEA and TCM libraries: Fluorescence readout (AID 1920058; active = well fitted curve in the direction sought with a large enough effect; an effect the other way counts as inactive or inconclusive; also: 0% is about no effect); conditions: PXR dual reporter cells; series mostly up to 40 µM
# How it was run: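 HepG2 hPXR-Luc, 2000 cells/well, 5 h attach; cpds ~24 h, 37 °C/5% CO2; CellTiter-Fluor 1 h; fluor. Ex/Em 405/540 nm = viability.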
# [4] = biological target: Nuclear receptor subfamily 1 group I member 2 (Homo sapiens) (UniProt O75469); experiment: Dual reporter qHTS for agonist of Pregnane X Receptor (hPXR) against the NCATS DSHEA and TCM libraries: Luminescence readout (AID 1920059; active = well fitted curve in the direction sought with a large enough effect; an effect the other way counts as inactive or inconclusive; also: 0% is about no effect); conditions: hPXR dual reporter cells, luciferase luminescence agonist; series mostly up to 40 µM
# Sequence of Nuclear receptor subfamily 1 group I member 2 (Homo sapiens) (O75469 whole entry, looked up): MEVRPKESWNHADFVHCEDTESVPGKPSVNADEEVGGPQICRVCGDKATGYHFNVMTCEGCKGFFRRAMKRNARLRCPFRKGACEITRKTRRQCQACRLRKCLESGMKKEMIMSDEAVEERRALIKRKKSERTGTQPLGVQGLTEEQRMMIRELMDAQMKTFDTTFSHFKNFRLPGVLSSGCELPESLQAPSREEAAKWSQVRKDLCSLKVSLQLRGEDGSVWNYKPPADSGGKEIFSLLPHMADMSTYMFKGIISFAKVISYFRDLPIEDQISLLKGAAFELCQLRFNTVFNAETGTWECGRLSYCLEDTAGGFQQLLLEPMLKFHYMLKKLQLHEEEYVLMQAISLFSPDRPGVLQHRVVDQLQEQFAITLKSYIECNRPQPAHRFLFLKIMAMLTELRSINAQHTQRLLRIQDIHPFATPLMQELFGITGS
# How it was run: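 hPXR-Luc HepG2 cells, 2000/well in 5% charcoal-stripped FBS medium, attached 5 h, then exposed 24 h at 37C to compounds. Viability by CellTiter-Fluor, then luciferase luminescence with ONE-Glo.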
# [5] = biological target: Nuclear receptor subfamily 1 group I member 2 (Homo sapiens) (UniProt O75469); experiment: Dual reporter qHTS for antagonist of Pregnane X Receptor (hPXR) against the NCATS DSHEA and TCM libraries: Luminescence Readout (AID 1920060; active = well fitted curve in the direction sought with a large enough effect; an effect the other way counts as inactive or inconclusive;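 also: HepG2 cells carrying hPXR luciferase reporter stimulated with rifampicin at 2 µM; 0% is about no effect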); conditions: hPXR dual reporter cells, luciferase luminescence, antagonist mode; series mostly up to 40 µM
# How it was run: (§1)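 hPXR-Luc HepG2 cells exposed 24 h at 37 C to compounds with 2 uM rifampicin in antagonist mode; luciferase luminescence measured by ONE-Glo, with CellTiter-Fluor viability read beforehand.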
# [6] = Dual reporter qHTS for antagonist of Pregnane X Receptor (hPXR) against the NCATS DSHEA and TCM libraries: Fluorescence Readout (AID 1920061; active = well fitted curve in the direction sought with a large enough effect; an effect the other way counts as inactive or inconclusive; also: 0% is about no effect); conditions: PXR dual reporter cells, antagonist mode; series mostly up to 40 µM
# How it was run: as §1
# [7] = qHTS for identification of novel therapeutic agents for treatment of microphthalmiaassociated transcription factor (MiT) renal cell carcinoma (RCC) (AID 1963991); conditions: CellTiter-Glo, 48 h, stronger effect = lower value
# How it was run: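 Three TFE3-fusion RCC lines (UOK109, UOK124, UOK145), 500 cells/well in complete medium, were treated with MIPE 4.0 compounds for 48 hours at 37 C. Viability was by CellTiter-Glo luminescence, normalized to DMSO (100%) and empty wells (0%); curves fitted over 11 concentrations.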
# [8] = biological target: Cytochrome P450 1A2 (Homo sapiens) (UniProt P05177); experiment: qHTS for inhibitors of CYPIA2 against the NCATS DSHEA and TCM libraries (AID 1919976; active = well fitted curve in the direction sought with a large enough effect; an effect the other way counts as inactive or inconclusive;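 also: light from luciferin formed by CYP1A2 from a pro-luciferin substrate; % is scaled to controls: 0 for no effect and ±100 for the full control effect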); conditions: recombinant CYP1A2 enzyme activity, luminescence; series mostly up to 37 µM
# Sequence of Cytochrome P450 1A2 (Homo sapiens) (P05177 whole entry, looked up): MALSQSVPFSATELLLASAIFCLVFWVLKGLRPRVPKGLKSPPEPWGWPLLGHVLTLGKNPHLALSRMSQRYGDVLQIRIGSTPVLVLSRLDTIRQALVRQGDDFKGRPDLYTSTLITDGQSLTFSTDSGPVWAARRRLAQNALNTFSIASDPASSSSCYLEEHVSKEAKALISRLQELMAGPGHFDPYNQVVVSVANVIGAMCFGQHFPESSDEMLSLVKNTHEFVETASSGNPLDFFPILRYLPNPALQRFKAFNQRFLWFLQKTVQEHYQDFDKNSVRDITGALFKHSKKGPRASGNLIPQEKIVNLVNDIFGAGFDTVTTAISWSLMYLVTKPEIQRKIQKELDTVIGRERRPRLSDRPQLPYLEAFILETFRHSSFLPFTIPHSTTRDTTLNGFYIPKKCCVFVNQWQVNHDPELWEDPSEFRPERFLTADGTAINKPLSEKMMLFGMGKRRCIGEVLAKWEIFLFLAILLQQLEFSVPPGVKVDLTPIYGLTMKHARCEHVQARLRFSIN
# How it was run: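 CYP1A2 + luciferin substrate, 100 mM KPO4-type buffer; cmpd 15 min RT; 1x NADPH regen, 30-45 min RT dark; detection reagent 30 min RT; luminescence. Minus-enzyme wells as background; furafylline intraplate control.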
# [9] = measured here: PEO1 parental Z-AUC
# [10] = TFE3-RCC UOK109 viability, measured here: UOK109 Z-AUC
# [11] = TFE3-RCC viability, measured here: UOK124 Z-AUC
# [12] = TFE3-RCC viability, measured here: UOK145 Z-AUC
structure (smiles),measurement,setting,value
OCCNC1CCCc2c1[nH]c1ccc(-c3ccccc3)cc21 (stereo not given),Z-AUC,[1],-0.486 (inactive)
same,Z-AUC,[1]; [9],-0.384
same,Z-AUC,[1]; measured here: PEO4 Z-AUC,0.0631
COc1ccc(C[C@@H](C)[C@@H](C)Cc2ccc(OC)c(OC)c2)cc1OC,Z-AUC,[1],0.193 (inactive)
same,Z-AUC,[1]; [9],-0.135
same,Z-AUC,[1]; measured here: PEO4 Z-AUC,0.0624
O=C1c2c(O)cccc2[C@@H]([C@@H]2O[C@H](CO)[C@@H](O)[C@H](O)[C@H]2O)c2cc(CO)cc(O)c21,max response,[2],-13.5% (inactive)
same,outcome,[3],inactive
same,outcome,[4],inactive
same,outcome,[5],inactive
same,outcome,[6],inactive
same,z-score,[7]; [10],0.509
same,z-score,[7]; [11],0.726
same,z-score,[7]; [12],0.571
CC1=C(C(=O)Nc2cc3cn[nH]c3cc2F)C(c2ccc(Cl)cc2F)N=C(c2ccnc(Cl)c2)N1 (stereo not given),Z-AUC,[1],0.0424 (inactive)
same,Z-AUC,[1]; [9],0.693
same,Z-AUC,[1]; measured here: PEO4 Z-AUC,0.963
CC(=O)SCC(Cc1ccccc1)C(=O)NCC(=O)OCc1ccccc1 (stereo not given),Z-AUC,[1],0.0229 (inactive)
same,Z-AUC,[1]; [9],1.28
same,Z-AUC,[1]; measured here: PEO4 Z-AUC,0.777
O=C(Nc1nnc(-c2ccco2)o1)c1cc(-c2ccccc2)nc2ccccc12,Z-AUC,[1],1.38 (inactive)
same,Z-AUC,[1]; [9],0.606
same,Z-AUC,[1]; measured here: PEO4 Z-AUC,0.601
COc1cc2c(cc1OC)[C@@H]1C(=O)c3ccc4c(c3O[C@@H]1CO2)C=CC(C)(C)O4,Z-AUC,[1],-0.868 (inactive)
same,Z-AUC,[1]; [9],-1.79
same,Z-AUC,[1]; measured here: PEO4 Z-AUC,-1.41
Cc1cnc(NC(=O)Nc2cc(Br)c(C)cc2OC[C@@H]2CNCCO2)cn1,Z-AUC,[1],-0.43 (inactive)
same,Z-AUC,[1]; [9],-0.193
same,Z-AUC,[1]; measured here: PEO4 Z-AUC,-0.00574
Cc1cnc(Nc2ccc(N3CCN(C)CC3)cc2)nc1Nc1cccc(S(=O)(=O)NC(C)(C)C)c1,Z-AUC,[1],-0.289 (inactive)
same,Z-AUC,[1]; [9],-0.236
same,Z-AUC,[1]; measured here: PEO4 Z-AUC,-0.304
O=C(O)CCCCC(CCSCc1ccccc1)SCc1ccccc1 (stereo not given),Z-AUC,[1],1.05 (inactive)
same,Z-AUC,[1]; [9],1.63
same,Z-AUC,[1]; measured here: PEO4 Z-AUC,1.32
O=C1CSC(=O)N1C(CCc1ccncc1)COc1ccc(-c2cccc([N+](=O)[O-])c2)cc1 (stereo not given),Z-AUC,[1],0.623 (inactive)
same,Z-AUC,[1]; [9],-0.739
same,Z-AUC,[1]; measured here: PEO4 Z-AUC,0.104
NC(=O)Nc1cc(-c2ccc(CN3CCOCC3)cc2)sc1C(N)=O,Z-AUC,[1],0.59 (inactive)
same,Z-AUC,[1]; [9],0.476
same,Z-AUC,[1]; measured here: PEO4 Z-AUC,0.41
CCCCOc1ccc(C(=O)Nc2ccc(F)cc2F)cc1,Z-AUC,[1],-0.387 (inactive)
same,Z-AUC,[1]; [9],-0.847
same,Z-AUC,[1]; measured here: PEO4 Z-AUC,-0.905
FC(F)(F)c1ccc(Nc2nc3ccc(Oc4ccnc(-c5ncc(C(F)(F)F)[nH]5)c4)cc3[nH]2)cc1,Z-AUC,[1],-0.52 (inactive)
same,Z-AUC,[1]; [9],-0.706
same,Z-AUC,[1]; measured here: PEO4 Z-AUC,-1.16
Cc1ncc(-c2ccnc(Nc3ccc(S(C)(=O)=O)cc3)n2)n1C(C)C,Z-AUC,[1],-1.39 (inactive)
same,Z-AUC,[1]; [9],-0.968
same,Z-AUC,[1]; measured here: PEO4 Z-AUC,-1.44
NC(=O)Nc1sc(-c2ccc(F)cc2)cc1C(N)=O,Z-AUC,[1],-1.29 (inactive)
same,Z-AUC,[1]; [9],-1.13
same,Z-AUC,[1]; measured here: PEO4 Z-AUC,-1.05
COC[C@H](NC(=O)c1cnc(C)s1)C(=O)N[C@@H](COC)C(=O)N[C@@H](Cc1ccccc1)C(=O)[C@@]1(C)CO1,Potency,[1],138 nM (active)
same,Z-AUC,[1]; [9],-2.62
same,Z-AUC,[1]; measured here: PEO4 Z-AUC,-3.23
O=S(=O)(O)CCSSCCS(=O)(=O)O,Z-AUC,[1],-0.0996 (inactive)
same,Z-AUC,[1]; [9],0.123
same,Z-AUC,[1]; measured here: PEO4 Z-AUC,0.876
CN(C)c1ccc2cc(C(=O)N[C@@H](CCCN=C(N)CCl)C(=O)NCc3ccccc3)ccc2c1,Z-AUC,[1],1.15 (inactive)
same,Z-AUC,[1]; [9],0.744
same,Z-AUC,[1]; measured here: PEO4 Z-AUC,1.03
COc1cc([C@@H]2c3cc4c(cc3[C@H](O)[C@H]3COC(=O)[C@@H]23)OCO4)cc(OC)c1OC,Potency,[1],1230 nM (active)
same,Z-AUC,[1]; [9],-1.51
same,Z-AUC,[1]; measured here: PEO4 Z-AUC,-1.58
Oc1ccc(-c2ccc(-c3cc(Nc4cccc(CNC5CC5)c4)n[nH]3)cc2)c(O)c1,Z-AUC,[1],-0.35 (inactive)
same,Z-AUC,[1]; [9],0.119
same,Z-AUC,[1]; measured here: PEO4 Z-AUC,0.0871
N#Cc1c(C2CCNCC2)cc(-c2c(O)cccc2OCC2CC2)nc1N,Z-AUC,[1],0.339 (inactive)
same,Z-AUC,[1]; [9],0.598
same,Z-AUC,[1]; measured here: PEO4 Z-AUC,0.733
O=C(Nc1cccc(Nc2ncc(Br)c(NCCc3cnc[nH]3)n2)c1)N1CCCC1,Z-AUC,[1],-0.432 (inactive)
same,Z-AUC,[1]; [9],-0.127
same,Z-AUC,[1]; measured here: PEO4 Z-AUC,-0.522
Oc1cc(-c2nc(-c3ccccc3)[nH]c2-c2ccncc2)ccc1Cl,Z-AUC,[1],-0.516 (inactive)
same,Z-AUC,[1]; [9],-0.935
same,Z-AUC,[1]; measured here: PEO4 Z-AUC,-1.11
CC(C)c1cnn2c(NCc3ccccc3)cc(NCCCCCCN)nc12,Z-AUC,[1],1.27 (inactive)
same,Z-AUC,[1]; [9],1.33
same,Z-AUC,[1]; measured here: PEO4 Z-AUC,1.15
CCS(=O)(=O)Nc1ccc2[nH]c(O)c(C(=Nc3ccc(CN4CCCCC4)cc3)c3ccccc3)c2c1,Z-AUC,[1],-1.37 (inactive)
same,Z-AUC,[1]; [9],-1.2
same,Z-AUC,[1]; measured here: PEO4 Z-AUC,-1.32
COc1cc(CCc2cc(NC(=O)c3ccc(N4C[C@@H](C)N[C@@H](C)C4)cc3)n[nH]2)cc(OC)c1,Z-AUC,[1],-1.36 (inactive)
same,Z-AUC,[1]; [9],-0.945
same,Z-AUC,[1]; measured here: PEO4 Z-AUC,-0.842
CC(Cc1ccc(O)c(O)c1)(NN)C(=O)O (stereo not given),Z-AUC,[1],1.29 (inactive)
same,Z-AUC,[1]; [9],0.784
same,Z-AUC,[1]; measured here: PEO4 Z-AUC,0.906
CN1C(C(=O)Nc2ccccn2)=C(O)c2sc(Cl)cc2S1(=O)=O,Z-AUC,[1],0.627 (inactive)
same,Z-AUC,[1]; [9],0.551
same,Z-AUC,[1]; measured here: PEO4 Z-AUC,0.669
C[C@@]12C[C@@]3(O)O[C@@H](O1)[C@]1(COC(=O)c4ccccc4)[C@@H]3C[C@@]12O[C@@H]1O[C@H](CO)[C@@H](O)[C@H](O)[C@@H]1O,Potency,[8],inactive
same,max response,[2],0.508% (inactive)
same,outcome,[3],inactive
same,outcome,[5],inactive
same,outcome,[6],inactive
same,z-score,[7]; [10],-0.0471
same,z-score,[7]; [11],0.702
same,z-score,[7]; [12],-0.0246
